Laboratory results published in PubChem BioAssay.
Calls of active or inactive are those of the source.

How the values were obtained:
[1] = binders of probe aFSTL3 on microarray, primary screen, stem cell growth factor project, biochemical, small-molecule microarray, fluorescence 635/667 (AID 1064); settings: higher = more signal;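 also: measures binding of the biotinylated anti-FSTL3 antibody to printed compounds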
[2] = binders from COS7 lysate, DM2A8 probe, primary screen, torsin A project, cell lysate, small-molecule microarray, fluorescence 635/667 (AID 1065); settings: higher = more signal, COS7 lysate expressing mutant human TOR1A
[3] = binders of probe aFGF2 on microarray, primary screen, stem cell growth factor project, biochemical, small-molecule microarray, fluorescence 635/667 (AID 1067); settings: higher = more signal;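 also: measures binding of biotinylated aFGF2 protein to printed compounds on slides; z-score merges feature fluorescence and signal-to-noise across triplicate slides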
[4] = binders of probe aFGF10 on microarray, primary screen, stem cell growth factor project, biochemical, small-molecule microarray, fluorescence 635/667 (AID 1071); settings: higher = more signal;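 also: score merges 667 nm spot intensity and signal to noise from triplicate slides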
[5] = target: Neurogenic locus notch homolog protein 2 (Homo sapiens) (UniProt Q04721); assay: Notch2 binders on small-molecule microarrays, primary screen, biochemical, small-molecule microarray, 635 nm fluorescence, stem cell growth factors (AID 1073); settings: Notch2 binding, higher = more signal
Sequence of Neurogenic locus notch homolog protein 2 (Homo sapiens) (Q04721 whole entry, looked up, canonical isoform): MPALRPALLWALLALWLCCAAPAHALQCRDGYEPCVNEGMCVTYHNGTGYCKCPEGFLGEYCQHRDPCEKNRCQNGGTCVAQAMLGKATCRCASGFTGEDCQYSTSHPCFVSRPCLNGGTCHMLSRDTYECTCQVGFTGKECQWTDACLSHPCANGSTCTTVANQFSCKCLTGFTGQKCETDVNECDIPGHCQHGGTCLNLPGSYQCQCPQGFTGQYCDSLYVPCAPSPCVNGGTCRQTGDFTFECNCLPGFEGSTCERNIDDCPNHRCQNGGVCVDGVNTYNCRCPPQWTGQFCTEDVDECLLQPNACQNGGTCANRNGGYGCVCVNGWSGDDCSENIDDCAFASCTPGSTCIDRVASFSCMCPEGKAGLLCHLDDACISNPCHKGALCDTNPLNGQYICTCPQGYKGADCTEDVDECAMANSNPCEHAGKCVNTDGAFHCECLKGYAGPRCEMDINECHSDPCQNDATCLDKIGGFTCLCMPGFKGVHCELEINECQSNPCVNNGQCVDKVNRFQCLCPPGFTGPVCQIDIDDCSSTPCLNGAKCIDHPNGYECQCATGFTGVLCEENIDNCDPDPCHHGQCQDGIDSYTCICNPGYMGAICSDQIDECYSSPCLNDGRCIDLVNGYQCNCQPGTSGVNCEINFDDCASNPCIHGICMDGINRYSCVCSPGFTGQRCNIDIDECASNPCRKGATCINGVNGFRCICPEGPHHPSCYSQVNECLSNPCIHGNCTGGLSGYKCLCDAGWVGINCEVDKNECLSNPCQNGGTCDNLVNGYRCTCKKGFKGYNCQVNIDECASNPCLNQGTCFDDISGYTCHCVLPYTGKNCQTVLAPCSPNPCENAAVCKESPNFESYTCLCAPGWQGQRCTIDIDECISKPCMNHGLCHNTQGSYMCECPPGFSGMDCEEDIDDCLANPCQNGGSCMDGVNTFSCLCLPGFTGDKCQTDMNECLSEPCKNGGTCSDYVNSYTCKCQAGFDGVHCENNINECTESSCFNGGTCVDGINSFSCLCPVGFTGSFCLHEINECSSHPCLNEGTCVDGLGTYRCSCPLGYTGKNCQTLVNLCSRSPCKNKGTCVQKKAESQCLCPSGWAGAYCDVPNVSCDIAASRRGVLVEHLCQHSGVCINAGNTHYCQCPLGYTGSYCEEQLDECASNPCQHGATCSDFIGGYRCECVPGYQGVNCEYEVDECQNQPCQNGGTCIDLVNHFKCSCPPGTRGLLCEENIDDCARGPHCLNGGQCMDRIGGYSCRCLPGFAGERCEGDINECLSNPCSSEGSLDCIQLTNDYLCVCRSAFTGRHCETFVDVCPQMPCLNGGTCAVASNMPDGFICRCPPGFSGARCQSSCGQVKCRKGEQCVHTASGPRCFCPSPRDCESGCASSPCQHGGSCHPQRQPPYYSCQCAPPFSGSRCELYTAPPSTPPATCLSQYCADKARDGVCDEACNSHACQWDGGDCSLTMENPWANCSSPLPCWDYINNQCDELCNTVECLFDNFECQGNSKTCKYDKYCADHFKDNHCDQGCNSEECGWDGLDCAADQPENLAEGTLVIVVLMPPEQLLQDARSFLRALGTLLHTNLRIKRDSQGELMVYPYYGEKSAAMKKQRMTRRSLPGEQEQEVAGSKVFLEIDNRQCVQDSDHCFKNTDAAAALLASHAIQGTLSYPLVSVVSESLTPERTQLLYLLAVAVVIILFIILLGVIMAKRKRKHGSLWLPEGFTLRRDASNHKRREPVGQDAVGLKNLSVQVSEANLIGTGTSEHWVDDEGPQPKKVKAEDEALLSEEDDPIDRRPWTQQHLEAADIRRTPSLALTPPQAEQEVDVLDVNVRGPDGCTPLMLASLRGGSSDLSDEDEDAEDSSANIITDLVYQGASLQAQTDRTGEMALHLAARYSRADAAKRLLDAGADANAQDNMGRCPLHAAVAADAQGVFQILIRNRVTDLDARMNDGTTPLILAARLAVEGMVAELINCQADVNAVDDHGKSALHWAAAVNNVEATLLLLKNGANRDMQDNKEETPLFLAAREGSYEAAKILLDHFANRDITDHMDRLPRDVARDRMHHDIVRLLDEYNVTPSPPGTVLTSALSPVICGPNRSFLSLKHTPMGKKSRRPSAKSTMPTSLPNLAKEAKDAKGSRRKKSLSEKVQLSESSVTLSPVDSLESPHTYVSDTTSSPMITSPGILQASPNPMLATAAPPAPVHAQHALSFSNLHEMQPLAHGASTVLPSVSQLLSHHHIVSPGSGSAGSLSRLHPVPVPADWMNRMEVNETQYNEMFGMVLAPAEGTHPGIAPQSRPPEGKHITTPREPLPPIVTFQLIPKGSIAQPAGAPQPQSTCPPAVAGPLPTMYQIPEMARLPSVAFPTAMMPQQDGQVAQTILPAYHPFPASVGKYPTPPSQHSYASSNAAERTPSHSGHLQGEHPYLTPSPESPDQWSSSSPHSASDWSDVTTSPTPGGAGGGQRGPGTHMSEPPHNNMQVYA

[6] = target: Pro-neuregulin-1, membrane-bound isoform (Homo sapiens) (UniProt Q02297); assay: NRG1 binders on small-molecule microarrays, primary screen, psychiatric disease protein project, biochemical, small-molecule microarray, fluorescence 635/667 (AID 1075); settings: NRG1 binding, 635 nm fluorescence, higher = more signal;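 also: score combines 667 nm spot fluorescence with signal to noise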
Sequence of Pro-neuregulin-1, membrane-bound isoform (Homo sapiens) (Q02297 whole entry, looked up, the tested form may be a part, canonical isoform): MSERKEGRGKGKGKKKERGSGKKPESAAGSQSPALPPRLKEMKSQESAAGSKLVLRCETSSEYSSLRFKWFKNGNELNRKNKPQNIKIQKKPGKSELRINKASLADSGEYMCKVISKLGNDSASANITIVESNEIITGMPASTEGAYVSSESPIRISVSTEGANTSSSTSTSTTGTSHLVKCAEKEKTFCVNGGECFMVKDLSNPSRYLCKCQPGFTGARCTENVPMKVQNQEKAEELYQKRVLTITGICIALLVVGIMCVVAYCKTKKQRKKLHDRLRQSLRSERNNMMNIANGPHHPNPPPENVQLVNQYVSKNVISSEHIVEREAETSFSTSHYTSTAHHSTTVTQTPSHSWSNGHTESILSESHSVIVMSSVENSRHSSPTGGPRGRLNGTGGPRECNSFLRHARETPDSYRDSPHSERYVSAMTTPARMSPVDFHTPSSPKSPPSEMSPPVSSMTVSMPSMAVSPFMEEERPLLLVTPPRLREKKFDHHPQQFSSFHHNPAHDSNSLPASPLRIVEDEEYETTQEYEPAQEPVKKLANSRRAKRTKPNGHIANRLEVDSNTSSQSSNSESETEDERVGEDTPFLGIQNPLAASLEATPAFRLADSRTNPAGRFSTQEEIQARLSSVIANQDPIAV

[7] = test system: Neuregulin-1 EGF-like domain; assay: binders of neuregulin-1 EGF-like domain, primary screen, biochemical, small-molecule microarray, 635 nm fluorescence (AID 1081); settings: small-molecule microarray binding, higher = more signal;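 also: binding of the protein to compounds printed on small-molecule microarray slides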
[8] = FRG1 promoter luciferase signal modulators, primary screen, FRG1 inhibition for FSHD, cell-based, C2C12 myotubes, firefly/Renilla luciferase, luminescence (AID 1084); settings: higher = more signal, called active from +8 up or from −8 down
[9] = binders of probe aFST on microarray, primary screen, stem cell growth factor project, biochemical, small-molecule microarray, fluorescence 635/667 (AID 1086); settings: higher = more signal;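 also: score merges 667 nm fluorescence with signal-to-noise of each printed compound spot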
[10] = binders of probe aHhip on microarray, primary screen, stem cell growth factor project, biochemical, small-molecule microarray, fluorescence 635/667 (AID 1087); settings: higher = more signal;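 also: score merges spot fluorescence at 667nm with spot signal to noise ratio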

CCCCCCCCCCC(O)C1C=CC2C(=O)N(C)C(=O)C2N1N1CCCCC1 (stereo not given) gave a composite z-score [1] of 0.449, a composite z-score [2] of -0.346 and a composite z-score [3] of -0.213. For the same molecule, the composite z-score [4] was -1.1, the composite z-score [5] was -1.96 and the composite z-score [6] was 0.252. The composite z-score [7] was -0.413, the z-score [8] was -0.635 (inactive) and the composite z-score [9] was -0.744. It also gave a composite z-score [10] of -0.0423.
NC(=O)[C@@]1(CCS(=O)(=O)c2ccccc2)COC(c2ccc(OCCCO)cc2)=N1 showed a composite z-score [1] of 0.615, a composite z-score [2] of 0.0735 and a composite z-score [3] of 0.0777. The composite z-score [4] was 0.0833, the composite z-score [5] was 0.963 and the composite z-score [6] was 1.78. The composite z-score [7] was 0.832, the z-score [8] was -0.429 (inactive) and the composite z-score [9] was 0.194. For the same molecule, the composite z-score [10] was -0.112.
With CC(C)CNC(=O)[C@@H]1c2ccccc2C(=O)N(C(C)C)[C@H]1c1ccc(CO)cc1 the composite z-score [1] was 0.172, the composite z-score [2] was -0.0466 and the composite z-score [3] was -0.138. It also gave a composite z-score [4] of -0.466, a composite z-score [5] of -0.811 and a composite z-score [6] of -0.566. The composite z-score [7] was 1.41, the z-score [8] was -0.981 (inactive) and the composite z-score [9] was -0.117. For the same molecule, the composite z-score [10] was -0.261.
CC(C)c1ccc(NN2C(C(O)C(C)C)C=CC3C(=O)N(c4ccccc4)C(=O)C32)cc1 (stereo not given) gave a composite z-score [1] of 0.733, a composite z-score [2] of 0.237 and a composite z-score [3] of 0.225. The composite z-score [4] was 0.707, the composite z-score [5] was 1.55 and the composite z-score [6] was 1.92. The composite z-score [7] was 1.31, the z-score [8] was -0.0025 (inactive) and the composite z-score [9] was 1.3. It also gave a composite z-score [10] of -0.208.
Molecule [N-]=[N+]=NCc1ccccc1C[C@]1(C(=O)NCc2ccccc2)N=C(c2ccc(OCCCO)cc2)O[C@H]1c1ccccc1CN=[N+]=[N-] has a composite z-score [1] of 1.79, a composite z-score [2] of 0.227 and a composite z-score [3] of 0.14. The composite z-score [4] was 0.0819, the composite z-score [5] was 1.13 and the composite z-score [6] was 1.73. The composite z-score [7] was 1.16, the z-score [8] was 0.976 (inactive) and the composite z-score [9] was 0.654. The composite z-score [10] was -0.082.
Work on C=C(CCCC)C(=O)CC[C@H](OC(=O)c1cccnc1)c1ccc(CO)o1 yielded a composite z-score [1] of -0.426, a composite z-score [2] of 1.08 and a composite z-score [3] of -0.0752. For the same molecule, the composite z-score [4] was 0.797, the composite z-score [5] was 0.816 and the composite z-score [6] was 0.407. The composite z-score [7] was 1.23, the z-score [8] was -0.0577 (inactive) and the composite z-score [9] was 0.606. The composite z-score [10] was -0.134.
Work on CN(C)C(=O)[C@]1(Cc2ccccc2CN=[N+]=[N-])N=C(c2ccc(OCCCO)cc2)O[C@@H]1c1ccccc1N=[N+]=[N-] yielded a composite z-score [1] of 0.168, a composite z-score [2] of 0.142 and a composite z-score [3] of 0.117. It also gave a composite z-score [4] of 0.41, a composite z-score [5] of 1.49 and a composite z-score [6] of 1.85. The composite z-score [7] was 1.22, the z-score [8] was -1.04 (inactive) and the composite z-score [9] was 1.22. The composite z-score [10] was -0.264.
With CC(=O)c1ccc(C(O)C2C=CC3C(=O)NC(=O)C3N2Nc2ccc(Cl)cc2Cl)cc1 (stereo not given) the composite z-score [1] was 0.863, the composite z-score [2] was 0.37 and the composite z-score [3] was 0.045. The composite z-score [4] was 0.606, the composite z-score [5] was 1.01 and the composite z-score [6] was 1.72. The composite z-score [7] was 0.669, the z-score [8] was 1.12 (inactive) and the composite z-score [9] was 0.462. For the same molecule, the composite z-score [10] was -0.106.
COc1cc2c(cc1O)C(C1CC1)N(Cc1ccc([N+](=O)[O-])o1)CC2 (stereo not given) showed a composite z-score [1] of -0.0848, a composite z-score [2] of -0.242 and a composite z-score [3] of -0.0226. The composite z-score [4] was 0.682, the composite z-score [5] was 1.52 and the composite z-score [6] was 1.49. The composite z-score [7] was 1.03, the z-score [8] was -1.1 (inactive) and the composite z-score [9] was 0.609. For the same molecule, the composite z-score [10] was -0.0003.
CCCCC(=C=CC[C@@H](O)c1cccc(OCCO)c1)C[C@@H](O)COCc1ccccc1 gave a composite z-score [1] of -0.407, a composite z-score [2] of -0.323 and a composite z-score [3] of -0.174. For the same molecule, the composite z-score [4] was 0.211, the composite z-score [5] was -0.546 and the composite z-score [6] was 0.679. The composite z-score [7] was -0.0821, the z-score [8] was -2.47 (inactive) and the composite z-score [9] was -0.336. For the same molecule, the composite z-score [10] was 0.0053.
Molecule C#CCN=C(N)N has a composite z-score [1] of -0.504, a composite z-score [2] of 0.147 and a composite z-score [3] of -0.127. It also gave a composite z-score [4] of 0.209, a composite z-score [5] of 0.389 and a composite z-score [6] of 0.748. The composite z-score [7] was 1.01, the z-score [8] was 0.007 (inactive) and the composite z-score [9] was 0.224. For the same molecule, the composite z-score [10] was -0.226.
For COCCOC(=O)N1C(=O)[C@@]2(c3cc(C#CC4(O)CCCCCC4)ccc31)[C@H](C(=O)N1CCc3cc(OC)c(OC)cc3C1)[C@H]1C(=O)O[C@H](c3ccccc3)[C@H](c3ccccc3)N1[C@@H]2c1ccc(O)cc1, the composite z-score [1] was -0.277, the composite z-score [2] was 2.26 and the composite z-score [3] was -0.01. It also gave a composite z-score [4] of 0.68, a composite z-score [5] of 1.51 and a composite z-score [6] of 0.156. The composite z-score [7] was 1.16, the z-score [8] was -0.877 (inactive) and the composite z-score [9] was 0.101. The composite z-score [10] was -0.0618.
In the case of COC(=O)[C@@]1(Cc2ccc(OC)cc2)[C@H]2c3cc(C(=O)N4CCCC4)n(CCc4ccc(OC)c(Br)c4)c3C[C@H]2CN1C(=O)c1ccccc1, the composite z-score [1] is reported as 1.02, the composite z-score [2] is reported as -0.116 and the composite z-score [3] is reported as 0.159. It also gave a composite z-score [4] of 0.929, a composite z-score [5] of 1.04 and a composite z-score [6] of 2.17. For the same molecule, the composite z-score [7] was 1.44, the z-score [8] was 1.25 (inactive) and the composite z-score [9] was 0.546. It also gave a composite z-score [10] of 0.21.
NC(=O)NCC#Cc1ccc2c(c1)[C@]1(C(=O)N2)[C@H](C(=O)N2CCCCCCC2)[C@H]2C(=O)O[C@H](c3ccccc3)[C@H](c3ccccc3)N2[C@@H]1c1ccc(O)cc1 showed a composite z-score [1] of 3.57, a composite z-score [2] of 0.346 and a composite z-score [3] of 0.688. For the same molecule, the composite z-score [4] was 0.8, the composite z-score [5] was 0.879 and the composite z-score [6] was 0.94. For the same molecule, the composite z-score [7] was 0.947, the z-score [8] was 0.805 (inactive) and the composite z-score [9] was 2.99. It also gave a composite z-score [10] of 2.75.
Work on CN(C)CCCNC(=O)[C@@H]1c2ccccc2C(=O)N(C2Cc3ccccc3C2)[C@H]1c1ccc(CO)cc1 yielded a composite z-score [1] of 0.158, a composite z-score [2] of 0.345 and a composite z-score [3] of -0.0566. The composite z-score [4] was -0.273, the composite z-score [5] was 0.175 and the composite z-score [6] was 0.618. The composite z-score [7] was 0.849, the z-score [8] was -1.3 (inactive) and the composite z-score [9] was 0.178. It also gave a composite z-score [10] of -0.151.
COCCOC(=O)N1C(=O)[C@@]2(c3cc(C#CC4=CCCCC4)ccc31)[C@H](c1ccccc1OCCO)N1[C@H](c3ccccc3)[C@H](c3ccccc3)OC(=O)[C@H]1[C@@H]2C(N)=O showed a composite z-score [1] of -0.42, a composite z-score [2] of 0.599 and a composite z-score [3] of 0. For the same molecule, the composite z-score [4] was 0.525, the composite z-score [5] was 0.931 and the composite z-score [6] was -0.253. The composite z-score [7] was 1.05, the z-score [8] was -0.89 (inactive) and the composite z-score [9] was 0.366. For the same molecule, the composite z-score [10] was -0.217.
